# Screening data from PubChem.
# An excerpt weighted towards active compounds, which were near 2.4% of everything screened.
# D2 ag-1 – HTS Assay for Allosteric Agonists of the Human D2 Dopamine Receptor: Primary Screen for Agonists. activation, % at 2 µM. 340,000 tested, 0.53% active. HEK293 T-REx D2 cells, calcium flux agonist mode. D(2) dopamine receptor (Homo sapiens), P14416;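 active = activation over 3 SD above normal in the single-dose calcium agonist read, cut at about 30% in these data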; also: 0% is about no effect
# Target sequence (P14416 whole entry, looked up): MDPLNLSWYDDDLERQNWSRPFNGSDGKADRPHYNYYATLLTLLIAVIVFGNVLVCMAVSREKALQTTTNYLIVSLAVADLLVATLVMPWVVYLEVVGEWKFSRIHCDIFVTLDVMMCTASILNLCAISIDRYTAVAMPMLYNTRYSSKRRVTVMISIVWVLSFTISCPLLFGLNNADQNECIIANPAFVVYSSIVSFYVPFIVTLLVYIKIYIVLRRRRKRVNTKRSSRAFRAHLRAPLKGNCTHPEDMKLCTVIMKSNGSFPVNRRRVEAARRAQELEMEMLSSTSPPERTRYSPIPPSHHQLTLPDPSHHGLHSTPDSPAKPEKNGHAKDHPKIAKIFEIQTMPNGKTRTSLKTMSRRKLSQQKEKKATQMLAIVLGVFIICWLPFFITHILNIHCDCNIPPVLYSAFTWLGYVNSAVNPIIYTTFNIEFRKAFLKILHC
#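 Tetracycline-induced HEK293 Trex cells with D2 receptor force-coupled to calcium signaling, plated overnight at 30 C and loaded with no-wash calcium dye. Calcium flux read kinetically for 180 s after compound addition; responses flag agonists.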
# D2 PAM-1 – Beta-Arrestin HTS for Positive Allosteric Modulators of the Human D2 Dopamine Receptor: Potentiators; D(2) dopamine receptor (Homo sapiens), P14416; DiscoveRx D2 beta-arrestin cells, luminescence, 90 min; 100% = 57 uM dopamine signal; potentiation, % (concentration not given with the values); 360,000 tested, 0.23% active; AID 624464, 2012; in the data active = potentiation above about 50%
#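 PathHunter beta-arrestin assay in DiscoveRx D2 cells. Compounds were added with an EC20 of dopamine (50 nM final) for 90 min at 37 deg C. Luminescence was read 1 h after detection reagent, with 57 uM dopamine as the EC100 control.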
# D2 ag-2 – Beta-Arrestin HTS for Positive Allosteric Modulators of the Human D2 Dopamine Receptor: Agonists | D(2) dopamine receptor (Homo sapiens), P14416 | DiscoveRx PathHunter D2 beta-arrestin, luminescence, 90 min; 100% = 57 uM dopamine signal | 360,000 tested, 0.084% active | AID 624465, 2012 | activation, % (no concentration beside the values); in the data active = activation above about 40%
#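 DiscoveRx PathHunter D2 beta-arrestin cells (2,100/well) attached overnight, then compound-stimulated 90 min at 37 C in HBSS/10 mM HEPES/0.1% Tween-20 buffer; beta-galactosidase complementation read by luminescence after 1 h at ambient temperature. Dopamine 57 uM final (EC100) as control.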
# D2 antag – HTS Assay for Allosteric Antagonists of the Human D2 Dopamine Receptor: Primary Screen for Antagonists. D(2) dopamine receptor (Homo sapiens), P14416. HEK293 TREx D2 cells, calcium flux, dopamine EC80. inhibition, % at 10 µM. 340,000 tested, 2% active; in the data active = inhibition above about 30%; inactive = below that, where a call was filed; also: 0% is about no effect
#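 Tetracycline-induced HEK293 TREx cells expressing D2 receptor forced-coupled to calcium signalling, loaded with no-wash calcium dye. Compounds added and calcium flux read 180 s, then dopamine added at EC80 and read a further 180 s.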
# D2 PAM-2 – HTS Assay for Positive Allosteric Modulators of the Human D2 Dopamine Receptor: Primary Screen for Potentiators. D(2) dopamine receptor (Homo sapiens), P14416. HEK293 T-REx D2, calcium flux, EC20 dopamine potentiation. 340,000 tested, 0.34% active. potentiation, % at 10 µM;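 active = potentiation over 3 SD above the plate norm, cut at about 30% in these data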; also: 0% is about no effect
#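 Tetracycline-induced Hek293 Trex D2 cells, force-coupled to calcium, loaded with no-wash calcium dye. Compound added with 180 s kinetic read for agonism, then EC20 dopamine and a further 180 s read for potentiation.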
# * hit, by the source's call; nt = no result shown.
SMILES,D2 ag-1,D2 PAM-1,D2 ag-2,D2 antag,D2 PAM-2
O=C(Nc1ccc2c(c1)OCO2)C1CCN(Cc2cc3c(cc2O)OCO3)CC1,-4.2,-18.1,-5.0,35.0*,-16.3
CCOc1ccc(NC(=O)CN(C)c2nnnn2-c2ccccc2)cc1OCC,0.8,-11.3,-1.9,35.1*,2.1
Oc1ccc(-c2csc(-c3ccccc3)n2)cc1O,-0.5,15.5,3.6,-22.2,-0.6
CC1(C)C(=O)NCCN1C(=O)CCC(=O)O,0.3,-19.7,0.1,-17.0,32.8*
CC(C)(C)c1ccc2c(c1)N(CC(=O)O)C(=O)CO2,0.2,5.3,-1.4,-14.1,3.9
Cc1ccc(NC(=O)CSc2nc(=O)n(CCCN3CCOCC3)c3c2CCCC3)cc1F,-2.5,-31.5,-2.4,31.1*,2.9
O=C(Nc1ccccc1Cl)C1CCN(c2nc3ccccc3nc2C(F)(F)F)CC1,0.1,nt,nt,nt,11.9
Cc1ccc(/C=N/N2CCN(Cc3ccc(C)cc3)CC2)cc1,-0.3,-13.4,0.9,54.9*,-20.1
C=CCc1ccc(OCCCNCc2ccccc2)c(OC)c1,0.3,-79.4,-1.1,62.2*,-31.4
O=C(O)C1CCCCC1C(=O)Nc1ccccn1 (stereo unspecified),0.6,2.0,-2.9,40.6*,-7.8
Cc1noc(Cn2c(=O)c3ccccc3n(CC(=O)Nc3ccc(C(C)C)cc3)c2=O)n1,0.0,nt,nt,nt,0.6
CCCCCCCCC(=O)NCCOc1ccc(OC)cc1,0.3,-1.5,-5.0,21.1,-8.2
CC(=O)Nc1ccc(NC(=O)C2CCN(S(=O)(=O)c3cccc4nonc34)CC2)cc1,0.3,-1.0,1.8,10.5,21.4
COc1ccc(/C(N)=N/OC(=O)c2ccco2)cc1,3.6,19.0,2.9,5.6,0.6
Cc1c(NC(=O)COC(=O)Cc2ccc(Br)cc2)c(=O)n(-c2ccccc2)n1C,-0.2,-13.5,-0.9,-9.2,6.9
COc1ccc(Cn2c(C)nc3c(c2=O)c2nc4ccccc4nc2n3Cc2ccco2)cc1,nt,0.5,-0.1,nt,nt
O=C1CC2(CCCC2)CC(=O)N1CCCCN1CCN(c2ncccn2)CC1,3.9,-34.6,-3.2,87.9*,-29.9
O=C(NCc1ccco1)c1cccc(C(F)(F)F)c1,1.8,-1.7,-5.7,-6.7,0.3
COc1ccc(S(=O)(=O)N(CC(=O)Nc2ccc(OC)cc2OC)c2ccc(Cl)cc2)cc1,0.7,nt,nt,nt,-14.1
C=CCc1cccc(/C=N/NC(=O)C[n+]2ccccc2)c1O,0.0,-12.3,10.2,52.7*,-20.4
CCOc1cc2sc(N3CCC(C(=O)Nc4ccc(C)cc4C)CC3)nc2cc1Br,-0.5,nt,nt,nt,10.0
CCn1c2ccccc2c2cc(/C=N/NC(=O)c3ccccc3C)ccc21,-0.8,-9.3,-6.3,36.2*,-4.2
COc1ccc(C(=S)N2CCOCC2)cc1OC(=O)c1ccc([N+](=O)[O-])cc1,1.5,14.2,7.7,-9.6,16.5
Cc1ccc(C)c(NC(=O)CSc2ccc(S(=O)(=O)N3CCCC3)cn2)c1,-0.3,-8.5,3.1,39.1*,-10.5
Cn1c(CN2CCN(c3ccc(Cl)cc3)CC2)nc2ccccc21,0.2,-20.5,-2.3,2.5,-6.0
Cc1ccc[n+](CC(=O)N2CCCc3ccccc32)c1,0.6,-11.8,3.0,31.2*,-15.6
COc1ccc(OC)c(NC(=O)C2CC(/C=C/c3ccccc3)=NO2)c1 (stereo unspecified),32.6*,-1.5,1.9,-20.2,-11.3
COc1ccc(OC)c(NC(=O)CCN2CCN(c3ccccc3OC)CC2)c1,13.8,-79.3,-2.2,71.9*,-19.8
CC(=O)c1sc2nsc(SCCN3CCCCC3)c2c1N,4.6,-14.3,1.9,-14.4,-3.3
Cc1ccc(OCC(=O)Nc2c(Cl)ccc3nsnc23)cc1C,0.3,nt,nt,nt,-0.7
